Hit rate of the full screen: of about 310,000 compounds, about 14,000 (4.5%) showed an effect of 50% or more. The effect is printed as a negative number. Shown is part of a subset that was picked to be rich in strong results.
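Further: peak tail current of the secondary pulse compared with the same well before compound.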

The target in the test is human ether-à-go-go-related gene (hERG) potassium channel (human, UniProt Q12809). Nature of the test: primary screen, population patch clamp on CHO cells stably expressing hERG; higher = less effect of the substance.
Sequence of human ether-à-go-go-related gene (hERG) potassium channel (Q12809 whole entry, looked up): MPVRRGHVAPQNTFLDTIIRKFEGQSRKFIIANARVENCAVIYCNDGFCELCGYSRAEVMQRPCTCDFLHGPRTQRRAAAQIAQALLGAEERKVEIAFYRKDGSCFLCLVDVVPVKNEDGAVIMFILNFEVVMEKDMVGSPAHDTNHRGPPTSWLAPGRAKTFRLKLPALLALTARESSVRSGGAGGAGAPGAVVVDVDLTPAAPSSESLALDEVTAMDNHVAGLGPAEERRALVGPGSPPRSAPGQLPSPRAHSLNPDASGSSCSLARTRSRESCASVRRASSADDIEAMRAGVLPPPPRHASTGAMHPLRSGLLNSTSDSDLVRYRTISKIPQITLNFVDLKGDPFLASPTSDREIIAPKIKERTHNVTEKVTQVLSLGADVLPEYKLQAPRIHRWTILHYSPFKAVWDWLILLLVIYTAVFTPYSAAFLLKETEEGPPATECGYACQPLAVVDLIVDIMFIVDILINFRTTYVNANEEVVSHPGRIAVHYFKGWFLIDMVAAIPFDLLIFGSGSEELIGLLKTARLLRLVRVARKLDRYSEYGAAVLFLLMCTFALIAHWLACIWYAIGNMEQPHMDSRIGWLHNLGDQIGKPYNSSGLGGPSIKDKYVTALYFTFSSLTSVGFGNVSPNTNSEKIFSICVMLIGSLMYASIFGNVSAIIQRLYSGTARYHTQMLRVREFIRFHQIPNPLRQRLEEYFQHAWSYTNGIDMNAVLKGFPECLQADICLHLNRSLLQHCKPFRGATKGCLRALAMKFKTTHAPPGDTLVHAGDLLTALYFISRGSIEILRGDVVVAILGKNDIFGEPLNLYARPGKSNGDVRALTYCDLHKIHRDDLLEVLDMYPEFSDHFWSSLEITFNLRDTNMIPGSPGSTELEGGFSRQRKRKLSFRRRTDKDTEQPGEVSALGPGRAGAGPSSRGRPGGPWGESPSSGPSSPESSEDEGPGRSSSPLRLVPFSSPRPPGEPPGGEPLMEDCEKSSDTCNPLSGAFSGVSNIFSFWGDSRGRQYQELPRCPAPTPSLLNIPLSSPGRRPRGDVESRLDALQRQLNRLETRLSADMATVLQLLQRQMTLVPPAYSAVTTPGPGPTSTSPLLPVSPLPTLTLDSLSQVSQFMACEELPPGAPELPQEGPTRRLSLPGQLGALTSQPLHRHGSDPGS
`C=CCn1c(=O)c2c(nc3n2CCN3c2cccc(Cl)c2C)n(C)c1=O`: the “hERG current change (%, negative = inhibition) at 10uM” value is recorded as -15%.
Regarding `COc1cccc(OC)c1OCCNCC1COc2ccccc2O1.Cl` (stereo not shown), the “hERG current change (%, negative = inhibition) at 10uM” value is recorded as -22.5%.
Under `CCN1CCN(P2(=O)C=C(c3ccccc3)OC(c3ccccc3)=C2)CC1` stands -77.9%; under `CC1(C)CC(NC(=O)c2ccc(Cl)c(S(=O)(=O)N(Cc3ccccc3)c3ccccc3)c2)CC(C)(C)N1`, -62.3%; under `COc1cc(C(=O)O/N=C(\N)c2ccc([N+](=O)[O-])cc2)cc(OC)c1OC`, -45.2%.
Under `Cc1nc2c(-c3ccc(F)cc3)c(C)nn2c(C)c1CCC(=O)N1CCC(Cc2ccccc2)CC1` stands -21.2%.
In the case of `Cc1sc2ncnc(N(C)Cc3cccs3)c2c1C`, the “hERG current change (%, negative = inhibition) at 10uM” value is -53%.
With `CN1CCN(CCCCOc2ccc(F)cc2)CC1`, the “hERG current change (%, negative = inhibition) at 10uM” value is 0.265%.
Take `COc1ccc(Br)cc1/C=N/NC(=O)CN1CCCCC1`: the “hERG current change (%, negative = inhibition) at 10uM” value is given as -4.99%.
Under `Nc1c(C(=O)NCc2ccco2)c2nc3ccccc3nc2n1CCN1CCOCC1` stands -4.63%; under `C=CCNc1nc(NCc2ccccc2)c(C#N)c2c1CN(C)CC2`, -68.1%.
Next, `CCOC(=O)Nc1ccc2c(c1)N(C(=O)C(C)N1CCCC1)c1ccccc1CC2.Cl` (stereo not shown): -60.2%; `COC(=O)c1[nH]c2ccc(C)cc2c1NC(=O)NC1CCCCC1`: 8.55%.
Consider `COc1cccc(NC(=O)c2cc([N+](=O)[O-])ccc2NC(=O)CNCC2CCCO2)c1` (stereo not shown), for which the “hERG current change (%, negative = inhibition) at 10uM” value is reported as -16.4%.
For the molecule `CCSC1=C(C#N)C(c2cccc(O)c2)CC(=O)N1` (stereo not shown), the “hERG current change (%, negative = inhibition) at 10uM” value worked out at 2.7%.
Regarding `O=C(c1ccc([N+](=O)[O-])cc1)N1CCN(c2ncc(Br)cn2)CC1`, the “hERG current change (%, negative = inhibition) at 10uM” value was -32%.
In the case of `O=C(CCNS(=O)(=O)c1ccc(OC(F)(F)F)cc1)N1CCN(C/C=C/c2ccccc2)CC1`, the “hERG current change (%, negative = inhibition) at 10uM” value is listed as -81.5%.
Next, `Clc1ccc(N2CCCCCC2)nn1`: 4.93%.
Next, `CCN1CCN(C(=O)C2CCCN(c3ncnc4c3nc3n4CCCCC3)C2)CC1` (stereo not shown): 11.6%.
Under `CCOC(=O)Nc1ccc2c(c1)N(C(=O)N(C)C)c1ccccc1CC2` stands -6.99%; under `CCOc1ccc(C(=S)N2CCCC2)cc1`, -7.78%; under `Cc1ccccc1NC(=O)CN1CCC(NC(=O)Nc2ccccc2)CC1`, -35.9%.
Regarding `CCOC(=O)c1ccccc1NC(=O)COC(=O)CCC(=O)c1ccccc1`, the “hERG current change (%, negative = inhibition) at 10uM” value is recorded as 16.3%.
For `COCCCNC(=O)c1sc2ncnc(N3CCc4ccccc4C3)c2c1C`, the “hERG current change (%, negative = inhibition) at 10uM” value is recorded as -23.9%.
Next, `O=C(NCC(=O)N(CCN1CCOCC1)C(C(=O)NC1CCCC1)c1cccs1)c1ccco1` (stereo not shown): -0.929%; `O=C(O)/C=C/C(=O)NC1CC1`: 41.9%.
Next, `Cn1c(=O)n(CC(=O)N2CCN(c3nnc(-c4ccccc4)c4ccccc34)CC2)c2ccccc21`: -56%; `Cc1[nH]c(-c2ccc(F)cc2)cc1C(=O)N1CCN(c2ccccc2)CC1`: -58.8%; `O=C(c1cc(-c2ccncc2)nc2ccccc12)N1CCC2(CC1)OCCO2`: -25.9%.
Next, `O=C(CN1C(=O)c2cccc3cccc1c23)N1CCN(c2ccc(F)cc2)CC1`: 9.69%.
For `CCOC(=O)N1CCC2(CC1)C(C#N)=C(N)OC1=C2C(=O)CCC1`, the “hERG current change (%, negative = inhibition) at 10uM” value is given as -0.515%.
As to `O=[N+]([O-])c1ccc(O)c(/C=N/n2cnc3ccccc32)c1`, the “hERG current change (%, negative = inhibition) at 10uM” value is given as 19.2%.
Take `O=c1c(-c2nnc(SCc3ccc(Cl)c(Cl)c3)o2)cccn1Cc1ccccc1`: the “hERG current change (%, negative = inhibition) at 10uM” value is on record as 1.6%.
Next, `CCCNC(=O)c1cc2ccccc2c(=O)o1`: 10.8%; `COC(=O)c1cc(C)sc1NC(=O)CN1CCN(C(=O)c2ccco2)CC1`: -30%; `C#CCOCCOCCOCCNc1nc(N2CCN(C(=O)CCCCCCCCCCNC(=O)Cn3cc(CCCCCN)nn3)CC2)nc(N2CCN(C(=O)CCCCCCCCCCNC(=O)[C@@H](CCC(=O)O)n3cc(CCCCCN)nn3)CC2)n1`: -5.58%.
Consider `CC(=O)Nc1nc(-c2ccccc2)nc(C)c1C(C)=O`, for which the “hERG current change (%, negative = inhibition) at 10uM” value was determined as -5.89%.
Next, `COc1ccc(/C=C(/NC(=O)/C=C/c2ccccc2)C(=O)N2CCOCC2)cc1`: -71.2%; `CCN(CC)CCCC(C)NC(=O)c1c(NC(=O)c2ccccc2)sc2c1CCCC2.O=C(O)C(=O)O` (stereo not shown): -76.9%; `CCn1c(SC)nnc1C1CCN(S(=O)(=O)c2ccc(OC)cc2)CC1`: -4.3%.
As for `CCC(C)NC(=O)CN1C(=O)NC2(CCOc3ccccc32)C1=O` (stereo not shown), the “hERG current change (%, negative = inhibition) at 10uM” value worked out at -9.56%.
In the case of `O=C(c1cccs1)N1CCN(c2cccc(Cl)c2)CC1`, the “hERG current change (%, negative = inhibition) at 10uM” value is reported as -16.5%.
Next, `CC(=O)N/C(=C/c1ccccc1)C(=O)N1CCCCC1`: 10.3%.
Under `OCCOCCn1c(C(CO)Nc2nc(-c3ccc(F)cc3)cs2)nc2ccccc21` (stereo not shown) stands -29.4%.
Next, `COCCN1C(=O)c2ccccc2C(C(=O)Nc2ccc3c(c2)OCCO3)C1c1ccc(F)cc1` (stereo not shown): 17.1%; `COc1ccc(S(=O)(=O)Cc2ccc(C(=O)N3CCN(c4ccc(Cl)cc4)CC3)o2)cc1`: -55.5%.
Consider `CCOCc1nnc(NC(=O)CSc2ccc(C)cc2)s1`, for which the “hERG current change (%, negative = inhibition) at 10uM” value is recorded as 6.61%.
Under `O=C1NCN(c2ccccc2)C12CCNCC2` stands 3.05%.
Next, `Cc1ccc(C2(c3ccccc3)NC(=O)N(CC(=O)NC3(C#N)CCCC3)C2=O)cc1C` (stereo not shown): -63.4%.
Consider `COc1cc(Br)cc(/C=C/c2ccc3cccc(O)c3n2)c1OC`, for which the “hERG current change (%, negative = inhibition) at 10uM” value came out at 11.4%.
Under `C=CCc1cccc(/C=N/NC(=O)COc2ccc(-n3cnnn3)cc2)c1O` stands 11.3%.
Under `O=C(NCCc1ccc(C(F)(F)F)cc1)C1CCC(=O)N(CCc2cccc(F)c2)C1` (stereo not shown) stands -51.4%; under `Cn1cccc1Cc1nnc(SCC(=O)Nc2cccc(F)c2)n1CCc1ccccc1`, -20.3%; under `CC(CCc1ccccc1)NC(=O)COC(=O)CC1CC2CCC1C2` (stereo not shown), -6.07%.
Take `COc1ccc(NC(=O)Cn2nnc3ccccc32)c([N+](=O)[O-])c1`: the “hERG current change (%, negative = inhibition) at 10uM” value was found to be 9.14%.
Next, `CC(/C=N/NC(=O)CNc1n[nH]c(=O)[nH]c1=O)c1ccccc1` (stereo not shown): 2.52%; `COC(=O)c1c(N)sc(C(C)=O)c1C`: 0.466%; `O=C(NCCC1CCCCN1S(=O)(=O)c1ccccc1)C(=O)Nc1ccc(F)cc1F` (stereo not shown): 2.67%.
Turning to `O=C(Nc1cc(C(=O)N2CCCC2)ccc1N1CCCC1)C1CC1`, the “hERG current change (%, negative = inhibition) at 10uM” value was -12.9%.
Under `CCN(CC)CCn1c2c(c(SCC(=O)Nc3nc(C)cs3)nc1=O)CCCC2` stands -70.1%; under `Cl.Oc1ccc(Nc2nc(N3CCCC3)c3ccccc3n2)cc1`, -70.2%.
